An excerpt weighted towards active compounds, which were near 2.8% of everything screened.
pPAFAH FP inh – pPAFAH (human) enzyme inhibition; inhibition, % at 3.39 µM; Q13093; 1.5% of 330,000 active; AID 463082; recombinant pPAFAH, FP-rhodamine probe fluorescence polarization;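 active = inhibition above the mean inhibition across the screen plus 3 SD, cut at about 25% in these data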;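 note: inhibitors block binding of the rhodamine activity-based probe so polarization drops; 0% = enzyme with DMSO and 100% = wells lacking pPAFAH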
Fam108B counter – Fam108B inhibition, counter-screen for RBBP9 inhibitors | recombinant Fam108B, FP-Rh probe fluorescence polarization | inhibition, % at 9.51 µM | 0.33% of 300,000 active | AID 1947;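 active = inhibition above the screen mean inhibition plus 3 SD, computed separately per campaign, cut at about 18% in these data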;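 note: inhibitors lower polarization as less probe binds the enzyme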
PAFAH2 FP inh – inhibitors of human PAFAH2 | recombinant PAFAH2, FP-rhodamine activity probe, fluorescence polarization | inhibition, % at 3.39 µM | 0.99% of 340,000 active | Q99487;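 active = inhibition above the mean over all tested compounds plus 3 SD, cut at about 30% in these data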;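 note: inhibitors block probe labeling of enzyme so polarization drops; 0% = enzyme with DMSO and 100% = wells lacking PAFAH2 protein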
PME-1 primary – PME-1 (human) inhibition | Q9Y570 | recombinant PME-1, FP-Rh probe fluorescence polarization | 0.53% of 320,000 active | inhibition, % at 5.9 µM;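 active = inhibition above the campaign mean of all compounds plus 3 SD, cut at about 26% in these data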;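 note: competitive labeling of PME-1 active site by serine hydrolase directed probe; 0% = PME-1 with DMSO and 100% = wells lacking PME-1 enzyme; inhibitors block probe labeling so polarization falls and inhibition rises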
Target sequence (Q9Y570 whole entry, looked up): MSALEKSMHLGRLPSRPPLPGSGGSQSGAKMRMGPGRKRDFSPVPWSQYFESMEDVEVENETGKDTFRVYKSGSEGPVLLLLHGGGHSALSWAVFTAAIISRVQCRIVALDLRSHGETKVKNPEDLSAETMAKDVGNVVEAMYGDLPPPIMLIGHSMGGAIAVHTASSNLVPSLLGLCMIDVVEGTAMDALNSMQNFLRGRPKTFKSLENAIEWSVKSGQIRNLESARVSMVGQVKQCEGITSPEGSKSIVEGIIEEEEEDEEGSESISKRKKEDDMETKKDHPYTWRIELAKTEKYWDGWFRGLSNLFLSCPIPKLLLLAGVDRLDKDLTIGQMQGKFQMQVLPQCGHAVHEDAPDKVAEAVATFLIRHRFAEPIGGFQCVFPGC
PAFAH1B2 FP inh – inhibitors of human PAFAH1B2; 1.2% of 340,000 active; recombinant PAFAH1B2, FP-rhodamine activity probe, fluorescence polarization; AID 492953; inhibition, % at 3.39 µM; P68402;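 active = inhibition above the mean of all tested compounds plus 3 SD, cut at about 24% in these data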;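 note: 0% = enzyme with DMSO and 100% = wells lacking PAFAH1B2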
Target sequence (P68402 whole entry, looked up): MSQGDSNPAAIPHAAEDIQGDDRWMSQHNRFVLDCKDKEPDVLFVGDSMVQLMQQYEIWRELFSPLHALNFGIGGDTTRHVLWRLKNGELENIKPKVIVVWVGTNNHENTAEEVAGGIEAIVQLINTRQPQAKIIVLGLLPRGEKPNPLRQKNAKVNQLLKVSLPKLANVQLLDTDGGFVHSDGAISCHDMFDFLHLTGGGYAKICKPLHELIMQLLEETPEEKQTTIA
PAFAH1B3 FP inh – blocks human PAF acetylhydrolase 1B catalytic subunit 3. recombinant PAFAH1B3, FP-rhodamine probe, fluorescence polarization. Q15102. 0.28% of 340,000 active. inhibition, % at 3.39 µM;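 active = inhibition above the screen-wide average of all tested compounds plus 3 SD, cut at about 25% in these data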;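 note: 0% = enzyme with DMSO only and 100% = wells lacking PAFAH1B3 protein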
PAFAH2 confirm – confirmation of human PAFAH2 inhibitors; shares compounds with PAFAH2 FP inh; recombinant PAFAH2, FP-rhodamine activity probe, fluorescence polarization; inhibition, % at 3.39 µM; 65% of 2,300 active;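 active = mean inhibition over three repeats above a set limit taken from the earlier primary screen, cut at about 30% in these data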;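 note: inhibitor blocks binding of rhodamine activity probe so polarization falls; 0% = enzyme with DMSO and 100% = wells lacking PAFAH2 protein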
* hit, by the source's call; . = not tested or not shown; ! = a repeat was not active.

SMILES | pPAFAH FP inh | Fam108B counter | PAFAH2 FP inh | PME-1 primary | PAFAH1B2 FP inh | PAFAH1B3 FP inh | PAFAH2 confirm
CC(c1ccco1)N(C(=O)c1ccccc1NS(=O)(=O)c1cc([N+](=O)[O-])ccc1Cl)c1ccccn1 (centres undefined) | 7 | 3 | 63* | 0 | 1 | -2 | 71*
O=C(COC(=O)c1n[nH]c2ccccc12)Nc1ccccc1 | 0 | -1 | 76* | -6 | 1 | 6 | 67*
O=C(COC(=O)c1ccc(CO)cc1)NCc1cccs1 | -3 | 3 | 43* | -1 | 0 | 6 | 35*
O=C(COC(=O)CN1C(=O)C2CCCCC2C1=O)Nc1c(Cl)cccc1Cl (centres undefined) | 0 | . | 3 | -6 | 2 | 11 | .
CCOc1ccc(C(=O)OCC(=O)Nc2cc(C)on2)cc1OCC | 5 | -3 | 77* | -2 | 6 | -2 | 63*
O=C(Nc1nc(-c2ccc(F)c(F)c2)cs1)Nc1ccc(F)cc1F | -7 | -9 | -3 | -3 | 3 | -10 | .
O=C(/C=C/c1ccco1)OCc1nnc(-c2ccccc2)o1 | 4 | 0 | 68* | -2 | 3 | 8 | 55*
CC(C)n1c(N2CCN(C(=O)N3CCCCC3)CC2)nc2ccccc21 | 8 | 1 | 33* | -2 | 7 | 1 | 18
CC1=NN(C(N)=S)C(=O)C1N=Nc1ccc(C)c(Br)c1 (centres undefined) | 4 | 11 | 42* | 3 | 8 | 11 | 33*
O=C(COC(=O)c1ccc2ncsc2c1)Nc1ccc(OC(F)(F)F)cc1 | -10 | . | 73* | . | 0 | -1 | 70*
O=C(c1cnn2c(C(F)(F)F)cc(-c3ccccc3)nc12)N1CCCc2ccccc21 | 6 | 3 | 39* | 1 | 2 | -1 | 39*
CC(=O)Nc1ccc(C(=O)OCC(=O)Nc2c(F)cccc2F)cc1 | -2 | -3 | 50* | 2 | 4 | 7 | 38*
O=C(COC(=O)c1ccc2ncsc2c1)Nc1ccccc1Cl | -2 | . | 59* | . | 3 | 10 | 44*
O=C(C1CCCCC1)N1CCc2[nH]c3ccc(F)cc3c2C1 | 4 | -4 | 4 | -1 | 5 | 13 | .
[S-]c1nnc(-c2ccc(Br)cc2)n1-c1ccccc1.[Zn+2] | 3 | -6 | 2 | 1 | 3 | -2 | .
COc1ccc(C(=O)Nc2cc(C)nn2-c2ccc(F)cc2)cc1 | -1 | 1 | 3 | 0 | 4 | -3 | .
COc1cc(/C=C2\SC(=O)N(c3ccc(O)cc3)C2=O)cc(OC)c1OC | 1 | 2 | -1 | 3 | -3 | 5 | .
CC(=O)N(c1ccccc1C)C1CCCC1 | 2 | 4 | -4 | 5 | 8 | 4 | .
O=C(COC(=O)c1cccc(N2C(=O)c3ccccc3C2=O)c1)Nc1ccccc1 | 15 | -9 | 70* | -5 | 5 | 7 | 71*
Cc1nc(NC(=O)/C=C/c2ccccc2)n[nH]1 | -1 | 0 | -3 | 2 | 7 | 3 | .
O=C(COC(=O)/C=C/c1cccs1)Nc1ccc(F)cc1 | 7 | . | 82* | -2 | 2 | 6 | 82*
C/C(N)=C(/C#N)C(=O)CSc1nnc(Nc2c(C)cccc2C)s1 | 17 | 9 | 32*! | 1 | 5 | 17 | 16
CCCCn1cnc2sc(-c3ccccc3)cc2c1=O | 1 | 4 | 3 | -2 | 5 | 2 | .
Cc1ccc(C(=O)OCc2nnc(-c3ccccc3)o2)cc1S(=O)(=O)N1CCOCC1 | 3 | 1 | 61* | 1 | 5 | 11 | 47*
O=C(COC(=O)c1cccs1)NCc1ccco1 | 11 | 0 | 45* | -3 | 0 | 6 | 29
SMILES | pPAFAH FP inh | Fam108B counter | PAFAH2 FP inh | PME-1 primary | PAFAH1B2 FP inh | PAFAH1B3 FP inh | PAFAH2 confirm
CCCCNC(=O)c1onc(CSc2cc(C)cc(C)c2)c1C(=O)O | -1 | 1 | 38* | -6 | 5 | 11 | 27
Cc1cccc(NC(=O)C2CCN(S(=O)(=O)c3ccc4ccccc4c3)CC2)n1 | 1 | 1 | 3 | 0 | 2 | 2 | .
O=C(COC(=O)/C=C/c1ccc(F)cc1)Nc1ccc(Cl)cn1 | 2 | -4 | 30* | -3 | -2 | 7 | 22
COC(=O)c1c(-c2ccccc2)csc1NC(=O)c1ccco1 | 1 | 2 | -5 | -1 | -3 | 9 | .
CCNC(=S)NNC(=O)c1cc(-c2cccnc2)nc2ccccc12 | 1 | 3 | 7 | -11 | 0 | 11 | .
N#Cc1ccccc1NC(=O)COC(=O)c1cccs1 | 4 | . | 84* | . | 5 | -2 | 63*
CC(C(=O)N(C)C1CCS(=O)(=O)C1)N1C(=O)/C(=C/c2ccc(F)cc2)SC1=S (centres undefined) | -6 | 6 | 5 | -9 | 3 | 1 | .
COc1ccc(OC)c(S(=O)(=O)N2CCN(C(=O)c3cc(C4CC4)nn3-c3ccccc3)CC2)c1 | -6 | . | -5 | 0 | -2 | 7 | .
Cc1ccc(S(=O)(=O)N2CCN(C(=O)CSc3ncn[nH]3)CC2)c(C)c1 | 0 | 2 | 5 | -6 | -6 | 2 | .
CC1CCC2(CC1)NC(=O)N(CC(=O)Nc1ccc(C(N)=O)cc1)C2=O (centres undefined) | 1 | . | 1 | . | 3 | -1 | .
O=C(O)c1ccccc1-c1nc(-c2ccccc2)c(-c2ccccc2)[nH]1 | 5 | -3 | 4 | -1 | 11 | 3 | .
COc1ccc2oc(=O)c(/C(C)=N/Nc3nc(-c4cc(C)ccc4C)cs3)cc2c1 | 5 | -3 | 2 | -2 | 3 | -1 | .
COc1cc(/C=C2\SC(=O)N(c3ccccc3Cl)C2=O)cc([N+](=O)[O-])c1O | . | . | 36* | . | 14 | 20 | 23
COC(=O)c1cc(CNC(=O)c2sccc2-c2ccccc2)ccc1OC | 1 | 2 | -4 | 10 | 10 | 7 | .
CCCOc1cccc(-c2nc3ccccc3c(=O)o2)c1 | -16 | -3 | 64* | 0 | 2 | 5 | 59*
O=C(CNC(=O)c1ccncc1)N/N=C/c1cc(Br)ccc1O | 0 | 5 | 3 | -1 | 8 | 11 | .
O=C(NCCc1ccc(Cl)cc1Cl)C1=CC=CN2CCS(=O)(=O)N=C12 | 3 | . | 11 | 2 | 10 | 7 | .
O=C1CCCC/C=C\C[C@H](CC(=O)N(CCO)Cc2ccccc2)C(=O)N[C@@H](c2ccccc2)CO1 | 6 | . | 48* | . | 4 | 7 | 33*
CCN(CC)c1ccc(C(=O)Nc2cccc(F)c2)cc1 | 15 | 7 | 38* | -2 | 3 | 1 | 42*
O=C(COC(=O)c1ccc(Cl)s1)c1cc2ccccc2o1 | 21 | 3 | 38* | -3 | 2 | -1 | 17
